The entries come from a sample that favours hits as a whole.
Tb PYK inh – blocks Trypanosoma brucei pyruvate kinase | AID 624173 | Q57TT1 | TbPYK enzyme, Kinase-Glo Plus ATP luminescence, 45 min | Potency, µM (top dose mostly 76.8 µM), usual class: inhibitors | hit rate 0.12% among 410,000; active = well fitted curve in the direction sought with a large enough effect; inconclusive = small, poorly fitted or top-dose-only effect, or another doubt; inactive = no such curve, though single readings can be large; an effect the other way counts as inactive or inconclusive; note: nearly all actives have a fitted effect of over 50% in size
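Quantitative HTS: titrated library compounds versus trypanosomal pyruvate kinase in TEA buffer (pH 7.2) containing KCl, MgCl2, BSA and Tween-20. Reactions were initiated with ADP, 130 uM final. Kinase-Glo Plus luminescence was read after 45 min at RT.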
Shiga toxin inh – Shiga toxin inhibition | inhibition, % at 38.7 µM | Vero cells, Shiga toxin protein synthesis inhibition reporter | hit rate 9.2% among 290,000 | AID 2315; in the data active = inhibition mostly above about 28%, no sharp cut-off; inactive = mostly below about 43%
Cycloheximide cs – counter-screen for Shiga toxin inhibitors: cycloheximide protein synthesis inhibition; max response, %; hit rate 12% among 300,000; cell reporter, cycloheximide protein synthesis inhibition counterscreen; in the data active = max response mostly above about 13%, no sharp cut-off; inactive = mostly below about 14%; note: read at 38.3 µM for the half of the compounds with a filed dose
LmPK inhibitor – LmPK (Leishmania mexicana) enzyme inhibition; purified LmPK, Kinase-Glo ATP luminescence, 1 h; hit rate 0.37% among 290,000; Potency, µM (top dose mostly 57.5 µM), most hits filed as inhibitors; Q27686; active = well fitted curve in the direction sought with a large enough effect; inconclusive = small, poorly fitted or top-dose-only effect, or another doubt; inactive = no such curve, though single readings can be large; an effect the other way counts as inactive or inconclusive
Target sequence (Q27686 whole entry, looked up): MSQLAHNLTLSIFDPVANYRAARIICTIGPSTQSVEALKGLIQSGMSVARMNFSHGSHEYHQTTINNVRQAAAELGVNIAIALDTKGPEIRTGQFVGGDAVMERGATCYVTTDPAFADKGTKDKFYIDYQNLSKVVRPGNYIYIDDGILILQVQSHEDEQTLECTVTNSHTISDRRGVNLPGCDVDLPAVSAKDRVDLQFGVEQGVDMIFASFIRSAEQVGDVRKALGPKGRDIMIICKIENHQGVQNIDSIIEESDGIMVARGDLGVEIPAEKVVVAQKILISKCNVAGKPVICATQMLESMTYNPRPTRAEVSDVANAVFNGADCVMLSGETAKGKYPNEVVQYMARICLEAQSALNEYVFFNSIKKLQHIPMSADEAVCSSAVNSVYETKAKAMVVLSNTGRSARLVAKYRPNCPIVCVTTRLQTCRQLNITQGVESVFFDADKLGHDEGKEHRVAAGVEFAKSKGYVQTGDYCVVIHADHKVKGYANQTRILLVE
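ATP generated from ADP (0.1 mM) and PEP (0.5 mM) by 0.1 nM LmPK over 1 h at room temperature (pH 7.2 imidazole buffer) was detected by coupled luciferase luminescence. Values were normalized to uninhibited and no-enzyme wells.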
SARS PLpro yeast – blocks SARS-CoV papain-like protease in a yeast assay. AID 485353. hit rate 0.19% among 330,000. Potency, µM (top dose mostly 32.9 µM), usual class: activators. S. cerevisiae expressing SARS-CoV PLpro, growth rescue; note: nearly all actives have a fitted effect of over 55% in size
NS1 inh – influenza NS1 inhibition; Potency, µM (titrated, usually from 46.1 µM); hit rate 0.4% among 270,000; note: actives are rising curves; nearly all actives have a fitted effect of over 50% in size
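In this qHTS, NS1 from influenza A is expressed in budding yeast, where it slows growth. Cells are switched from glucose to 2% galactose medium (pH 6.0, -URA), treated with compound, and growth recovery is read at OD600.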
Flu NS1 inh – influenza NS1 function inhibition validation | shares compounds with NS1 inh | influenza NS1 function cell assay, 15-point titration | activity change, negative = inhibition, % at 32.9 µM | 1,400 tested, under 10 active | AID 492980
A number is an active result; 0 = inactive; ? = inconclusive; - = no result shown; [ ] = another dose, or the depositor's remark. Unless noted, calls come from the whole dose curve.

SMILES | Tb PYK inh | Shiga toxin inh | Cycloheximide cs | LmPK inhibitor | SARS PLpro yeast | NS1 inh | Flu NS1 inh
O=C(CSc1nccn1-c1ccc(F)cc1)Nc1ccc2c(c1)OCO2 | 0 | 0 | 0 | 0 | 0 | 0 | -
O=C(COc1ccccc1)N1CCCCCCC1 | 0 | 0 | 0 | 0 | 0 | 0 | -
COC(=O)c1c(NC(=O)CN2CCCC(C)C2)c2c(C)cccc2n1C (stereo unspecified) | 0 | 0 | 0 | 0 | 0 | 5.01µM | 0
C/C(=N/NC(=O)Cc1cc(=O)[nH][nH]1)c1ccc([N+](=O)[O-])cc1 | 0 | 0 | 0 | 0 | 0 | 13µM | ?
O=C(Nc1ccc(N2CCOCC2)cc1)c1ccc(S(=O)(=O)N2CCCCC2)cc1 | 0 | 0 | 0 | 0 | 0 | ? | -
CCCCNC(=O)Nc1ccon1 | 0 | 0 | 0 | 0 | 0 | 0 | -
Cn1cc(C(=O)N2CCN(C(=O)c3ccco3)CC2)c2c3ccccc3n(C)c2c1=O | 0 | 0 | 0 | 0 | 0 | 3.98µM | 0
COc1ccc(NC(=O)c2cccnc2)cc1 | 0 | 0 | 0 | 0 | 0 | 0 | -
CCN1CCN(CCCNC(=O)C2CCCN(c3nnc(-n4cccc4)s3)C2)CC1 (stereo unspecified) | 0 | 0 | 0 | 0 | 0 | 5.01µM | 0
CN1CCC(C(=O)C(=O)O)C1=O (stereo unspecified) | 0 | - | - | - | - | - | -
COc1cccc(C2Nc3ccccc3C(=O)N2O)c1O (stereo unspecified) | 0 | 0 | 0 | 0 | 0 | 0 | -
O=C1CCC(=O)N1OCCCOc1ccccc1 | - | 0 | 0 | 0 | 0 | 0 | -
Cc1cccc(C)c1NC(=O)CSc1nnc(-c2cnccn2)n1C | 0 | 0 | 0 | 0 | 0 | 0 | -
O=C(Oc1ccccc1N1C(=O)CCC1=O)c1ccco1 | 0 | 0 | 0 | 0 | 0 | 0 | -
CN(C)c1cccc(C(=O)OCC(=O)N(C)c2ccccc2)c1 | 0 | 0 | 0 | 0 | 0 | 0 | -
O=c1cc(O)cc(/C=C/c2ccc(O)c(O)c2)o1 | - | - | - | - | - | 6.31µM | 0
O=C(CNc1ccccc1F)N/N=C/C1CC=CCC1 (stereo unspecified) | 0 | 0 | 0 | 0 | 0 | - | -
CCOc1ccc(NC(=S)N(CCc2c(C)[nH]c3ccc(C)cc23)Cc2ccco2)cc1 | 0 | 0 | 0 | 0 | 0 | 11µM | 0
COCCN=C1NN=C(c2ccc(NC(C)=O)cc2)CS1 | 0 | 0 | 0 | 0 | 0 | 0 | -
Cc1cc2cc(CNC(=O)c3cccc([N+](=O)[O-])c3)ccc2[nH]1 | 0 | 0 | 0 | 0 | 0 | 14µM | 0
COc1ccccc1CNC(=O)C1CCN(c2nc3ccc(Cl)cc3[nH]2)CC1 | 0[15.4 µM] | - | - | - | - | - | -
Cc1cc(OCc2ccc(C(=O)NN=C3CCCC3)cc2)ccc1Cl | 0 | 84.7 | 57.5 | 0 | 0 | 14.1µM | ?
COc1ccc(-c2ccc([C@H]3[C@H]4C=CC[C@@H](C)[C@@H]4C(=O)N3Cc3ccccc3)c(F)c2)cc1C | 0 | 0 | 0 | 0 | 0 | ? | 0
O=C(Nc1cccnc1)c1ccc(C(=O)Nc2cccnc2)cc1 | 0 | 0 | 0 | 0 | 0 | 0 | -
Cc1cc2ccccc2n1CCNC(=O)c1ccc(S(=O)(=O)N2CCCCC2)cc1 | 0 | 0 | 0 | 0 | 0 | 11µM | 0
SMILES | Tb PYK inh | Shiga toxin inh | Cycloheximide cs | LmPK inhibitor | SARS PLpro yeast | NS1 inh | Flu NS1 inh
CN(CC(=O)Nc1c(Cl)cccc1Cl)C(=O)c1cccn1C | 0 | 0 | 0 | 0 | 0 | 0 | -
Nc1cc(=O)[nH]c(SCC(=O)Nc2ccc(Cl)c(Cl)c2)n1 | 0 | 0 | 0 | 0 | 0 | 2.5µM | 0
CCOC(=O)c1nc(NNC(C)=O)sc1C | 0 | 0 | 0 | 0 | 0 | - | -
O=C(O)c1ccc(/C=C/c2nc3ccccc3c(=O)n2-c2ccc(Br)cc2)cc1 | 0 | 0 | 0 | 0 | 0 | 0 | -
CCCCSCCCNC(=O)c1ccc(CS(=O)(=O)c2ccccc2OC)o1 | 0 | 0 | 0 | 0 | 0 | 0 | -
CC(C)Oc1cc(F)ccc1-c1cc(C(=O)NCCc2ccncc2)[nH]n1 | 0 | - | - | - | - | - | -
Cc1ccc(C(=O)N/N=C\c2ccc(OC(=O)c3cccs3)cc2)cn1 | 0 | 0 | 0 | 0 | 0 | 0 | -
CC1=C(C(=O)OC(C)C)C(c2cccc([N+](=O)[O-])c2)n2c(cc(=O)[nH]c2=S)N1 (stereo unspecified) | 0 | 0 | 0 | 0 | 0 | 11µM | 0
O=C(Nc1ccc(N2CCOCC2)cc1)c1cc2c(s1)CCCCC2 | 0 | 0 | 0 | 0 | 0 | 0 | -
Cc1ccc(-n2nnc3c(SCC(=O)NCc4ccco4)ncnc32)cc1 | 0 | 0 | 0 | 0 | 0 | 0 | -
O=C(N=C1SCC(=O)N1c1ccccc1Cl)c1ccco1 | 0 | 104.2 | 29.6 | 0 | 0 | 11.2µM | 0
COC(=O)c1ccc(-c2noc(CN(Cc3ccncc3)CC3CCCO3)n2)cc1 (stereo unspecified) | 0 | 0 | 0 | 0 | 0 | 0 | -
CCc1ccc(-c2cn3nc(CC)sc3n2)cc1 | 0 | - | - | - | - | - | -
COc1ccccc1C(=O)Nc1nc2ccc(S(=O)(=O)N3CCCC3)cc2s1 | 0 | - | - | - | - | - | -
CCN(CC(=O)Nc1ccccc1OC)C(=O)CC1CCCC1 | 0 | - | - | - | 0 | - | -
Cc1noc(NS(=O)(=O)c2ccc(N/C=C\C(=O)c3cccc4ccccc34)cc2)c1C | 0 | 0 | 0 | 0 | 0 | - | -
O=[N+]([O-])c1cccc(-c2nc3ccc([N+](=O)[O-])cc3[nH]2)c1 | 0 | 0 | 0 | 0 | 0 | - | -
Cc1nnc(NC(=O)CSc2ncc(-c3ccccc3)[nH]2)s1 | 0 | 31 | 0 | 0 | 0 | 4.5µM | 0
Cc1ccc(-c2cc(N)n(Cc3ccc(Cl)cc3)n2)cc1 | 0 | 0 | 0 | 0 | 0 | 5µM | 0
ClC[C@H]1CO1 (tested in a mixture with another compound) | 0 | - | - | - | - | - | -
CC1CCC/C(=C\Nc2ccccc2C(=O)O)C1=O (stereo unspecified) | 0 | 0 | 0 | 0 | 0 | 0 | -
O=C1N=C(N2CCc3ccccc3C2)S/C1=C\c1cccc(O)c1 | 0 | 0 | 0 | 0 | 0 | ? | ?
Cc1ccccc1-c1nc2ccccc2o1 | 0 | 0 | 0 | 0 | 0 | 0 | -
O=C(Nc1cccc2ccccc12)c1ccccc1NS(=O)(=O)c1cccc2cccnc12 | 0 | 0 | 0 | 0 | 0 | 11µM | ?
Cc1nnc(SCC(=O)Nc2nc3c(s2)CC(C)CC3)s1 (stereo unspecified) | 0 | 59.7 | 37.3 | 0 | 0 | ? | 0

High-throughput results deposited in PubChem BioAssay by National Center for Advancing Translational Sciences (NCATS).
